We go through 14 compounds from PubChem BioAssay (EPA / NIEHS).

Assay [1] can be described thus: TOX21_p53_BLA_p2_viability: Viability Assessment in the Tox21 HCT-116 p53 Agonism Beta-lactamase Assay, Phase 2 (AID 2283591).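 Further: actives lower the ATP signal meaning cytotoxicity.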 The method, boiled down:
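HCT-116 p53-bla cells (4000/well) rested 5 h at 37C, then received compounds in DMSO (217-fold dilution) for 16 h at 37C, 5% CO2. After the CCF4 read, CellTiter-Glo was added; ATP luminescence was read after 30 min at room temperature.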

Assay [2] is described as follows: TOX21_p53_BLA_p3_viability: Viability Assessment in the Tox21 HCT-116 p53 Agonism Beta-lactamase Assay, Phase 3 (AID 2283593).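 Further: cells exposed to compound for 16 h before reading.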 Summed up: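 HCT-116 cells (4000/well) rested 5 h at 37C, then got DMSO compounds by pin tool (217-fold dilution) for 16 h at 37C, 5% CO2. After the bla read, CellTiter-Glo was added and luminescence read at 30 min, room temperature.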
The target of assay [3] is Cellular tumor antigen p53 (Homo sapiens) (UniProt P04637). Briefly: TOX21_p53_BLA_p5_ratio: Tox21 HCT-116 p53 Agonism Beta-lactamase Assay, Ratio, Phase 5 (AID 2283599). Summed up: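 HCT-116 cells carrying a p53-inducible beta-lactamase reporter were seeded at 4000 cells/well and dosed after 5 h with compound in DMSO (217-fold dilution). After 16 h at 37C, CCF4-AM substrate was added for 2 h, and the 460/530 nm emission ratio was scored as gain-of-signal versus DMSO.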
Chain of Cellular tumor antigen p53 (Homo sapiens) (P04637 whole entry, looked up): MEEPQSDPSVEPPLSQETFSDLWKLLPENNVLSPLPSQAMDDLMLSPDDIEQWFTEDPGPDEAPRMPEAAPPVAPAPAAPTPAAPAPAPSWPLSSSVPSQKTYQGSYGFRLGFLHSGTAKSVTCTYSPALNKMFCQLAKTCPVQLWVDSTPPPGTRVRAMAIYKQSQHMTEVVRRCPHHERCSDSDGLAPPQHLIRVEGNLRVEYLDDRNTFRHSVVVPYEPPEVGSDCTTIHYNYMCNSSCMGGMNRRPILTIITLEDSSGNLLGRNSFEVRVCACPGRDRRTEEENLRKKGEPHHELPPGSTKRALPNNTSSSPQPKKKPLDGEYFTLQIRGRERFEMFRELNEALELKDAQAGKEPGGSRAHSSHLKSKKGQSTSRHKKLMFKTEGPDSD

The nature of assay [4]: TOX21_p53_BLA_p5_viability: Viability Assessment in the Tox21 HCT-116 p53 Agonism Beta-lactamase Assay, Phase 5 (AID 2283600). Summed up: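 Decreased CellTiter-Glo luminescence denotes lost viability. Exposure: 16 h at 37C, 5% CO2, with compounds from DMSO stocks diluted 217-fold in wells of 4000 cells.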
In assay [5] the target is Cellular tumor antigen p53 (Homo sapiens) (UniProt P04637). Briefly: TOX21_p53_BLA_p4_ratio: Tox21 HCT-116 p53 Agonism Beta-lactamase Assay, Ratio, Phase 4 (AID 2283601). The method, boiled down: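 HCT116 cells carrying an inducible beta-lactamase reporter were plated at 4000 cells/well, rested 5 h, then exposed to compounds in DMSO (217-fold dilution) for 16 h at 37C. CCF4-AM substrate was loaded 2 h at room temperature; 460/530 nm emission ratio scored gain-of-signal versus DMSO.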

The next assay concerns the target PGR (gene 5241) (UniProt P06401). Briefly: TOX21_PR_BLA_Followup_Antagonist_ratio: Tox21 HEK293 Progesterone Receptor (PR) Antagonism Beta-lactamase Follow-Up Assay, Ratio (AID 2283934). Summed up: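 Read-out: blue/green beta-lactamase FRET ratio (cleaved ch2 over uncleaved ch1), fitted relative to DMSO baseline. Cells: PR-UAS-bla HEK293T, GAL4-UAS reporter, stimulated with 1 nM R5020 final; 16 hr compound exposure, 37C.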

Assay [6] is described as follows: TOX21_PR_BLA_Followup_Antagonist_viability: Viability Assessment in the Tox21 HEK293 Progesterone Receptor (PR) Antagonism Beta-lactamase Follow-Up Assay (AID 2283936).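 Further: cells exposed to compound with R5020 agonist for 16 h; hits lower the luminescence signal meaning cytotoxicity.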 The method, boiled down:
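PR-UAS-bla HEK293T cells in medium with 2% charcoal-stripped FBS were treated with compounds plus R5020 for 16 hr at 37C. After the beta-lactamase read, CellTiter-Glo was added to the same wells and luminescence read after 30 min at room temperature.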

The nature of assay [7]: TOX21_PR_LUC_Followup_Agonist_viability: Viability Assessment in the Tox21 HEK293 Progesterone Receptor (PR) Agonism Luciferase Follow-Up Assay (AID 2283941).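 Further: loss of signal means cytotoxicity so actives lower viability.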 The method, boiled down: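 Cytotoxicity counter-screen: ATP content by CellTiter-Glo luminescence, loss of signal = reduced viability. HEK293-PR-A-luc, 3,000 cells/well, compound exposure 16 h, 37C.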
A short description of assay [8]: TOX21_p53_BLA_p4_viability: Viability Assessment in the Tox21 HCT-116 p53 Agonism Beta-lactamase Assay, Phase 4 (AID 2283597).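 Further: hits lower the luminescence signal meaning cytotoxicity.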 Summed up:
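4000 HCT116 cells per well; 5 h attachment; compounds from DMSO, 217-fold dilution; 16 h at 37C. Then CCF4-AM, 2 h RT, followed by CellTiter-Glo, 30 min RT, luminescence. Decrease = cytotoxicity.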

For assay [9], the system named is Brachyury (BRA) Protein Expression, Deisenroth Lab, TBXT (gene 6862). Description: CCTE_Deisenroth_DEVTOX-GLR_legacy_Bra: (Legacy) CCTE's DevTox GLR-Endo Assay Evaluation of Brachyury (BRA) Protein Expression, Deisenroth Lab (AID 2284329; active means hit-call score of the fitted dose curve at least 0.9, where 1 is the maximum; inactive means score below 0.9). The method, boiled down:
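High-content imaging of fixed RUES2-GLR cells after a 48-hour differentiation with two compound exposures yields percent cells whose Bra signal exceeds pluripotent control median by 5x BMAD; values are baseline-corrected to DMSO.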

Assay [10] is described as follows: CCTE_Deisenroth_DEVTOX-GLR_legacy_CellCount: (Legacy) Viability Assessment in CCTE's DevTox GLR-Endo Assay, Deisenroth Lab (AID 2284331; active means hit-call score of the fitted dose curve at least 0.9, where 1 is the maximum; inactive means score below 0.9). The note with it: actives raise or lower the signal. Summed up:
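Seed RUES2-GLR 24 h; differentiate 48 h, dosing at 0 and 24 h; fix, stain nuclei; image 5 fields/well; count nuclei. Conc. 1 nM - 200 uM, single technical replicate, n=4 experiments; bidirectional fit vs 0.2% DMSO.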

Assay [11] has as its system SRY-box transcription factor 17 (SOX17) Protein Expression, Deisenroth Lab, SOX17 (gene 64321). Description: CCTE_Deisenroth_DEVTOX-GLR_legacy_Sox17: (Legacy) CCTE's DevTox GLR-Endo Assay Evaluation of SRY-box transcription factor 17 (SOX17) Protein Expression, Deisenroth Lab (AID 2284341; active means hit-call score of the fitted dose curve at least 0.9, where 1 is the maximum; inactive means score below 0.9). The note with it: actives raise or lower the signal. The method, boiled down: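 Using the RUES2-GLR line, compounds are tested as 10-point series during 48-h defined-media differentiation. Sox17 reporter fluorescence per cell determines positivity; endpoint is percentage positive, analysed bidirectionally versus DMSO baseline.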

Assay [12] deals with SRY-box transcription factor 2 (SOX2) Protein Expression, Deisenroth Lab, SOX2 (gene 6657). Description: CCTE_Deisenroth_DEVTOX-GLR_legacy_Sox2: (Legacy) CCTE's DevTox GLR-Endo Assay Evaluation of SRY-box transcription factor 2 (SOX2) Protein Expression, Deisenroth Lab (AID 2284346; active means hit-call score of the fitted dose curve at least 0.9, where 1 is the maximum; inactive means score below 0.9). Summed up:
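Two exposures, 24 h apart, during 48 h defined-media differentiation of seeded RUES2-GLR cells; nuclei-stained cells imaged. Sox2 positivity called at 5x BMAD above endoderm control median, DMSO median subtracted.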

The test system is the same in assay [13]. Briefly: CCTE_Deisenroth_DEVTOX-GLR_Endo_SOX2: CCTE's DevTox GLR-Endo Assay Evaluation of SRY-box transcription factor 2 (SOX2) Protein Expression, Deisenroth Lab (AID 2284412). Summed up:
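Endpoint is percent SOX2-positive cells (SOX2+ count/total cells) minus 0.2% DMSO control, from high-content imaging of fixed, nuclear-stained RUES2-GLR cells. Dosing twice at 24 h intervals over 48 h differentiation, 1 nM–200 uM in 10 points.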

Assay [14] has as its system SRY-box transcription factor 17 (SOX17) Protein Expression, Deisenroth Lab, SOX17 (gene 64321). Description: CCTE_Deisenroth_DEVTOX-GLR_Endo_SOX17: CCTE's DevTox GLR-Endo Assay Evaluation of SRY-box transcription factor 17 (SOX17) Protein Expression, Deisenroth Lab (AID 2284413; active means hit-call score of the fitted dose curve at least 0.9, where 1 is the maximum; inactive means score below 0.9). Summed up:
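Fluorescent microscopy of a SOX17 reporter in RUES2-GLR pluripotent cells scored endoderm differentiation after 48 h and two 24-h-spaced exposures. Values are percent change in SOX17+ population against 0.2% DMSO, n=4 experimental replicates.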

Assay [15] concerns Brachyury (BRA) Protein Expression, TBXT (gene 6862). Description: CCTE_Deisenroth_DEVTOX-GLR_Endo_BRA: CCTE's DevTox GLR-Endo Assay Evaluation of Brachyury (BRA) Protein Expression, Deisenroth Lab (AID 2284417; active means hit-call score of the fitted dose curve at least 0.9, where 1 is the maximum; inactive means score below 0.9). Summed up:
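Percent BRA+ (mesoderm) RUES2-GLR cells after 48 h differentiation with two exposures, 1 nM - 200 uM; 0.2% DMSO control subtracted.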

A short description of assay [16]: CCTE_Deisenroth_DEVTOX-GLR_Endo_CellCount: Viability Assessment in CCTE's DevTox GLR-Endo Assay, Deisenroth Lab (AID 2284420; active means hit-call score of the fitted dose curve at least 0.9, where 1 is the maximum; inactive means score below 0.9). Summed up: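 RUES2-GLR pluripotent cells seeded 24 h, then differentiated 48 h in defined media with two chemical exposures 24 h apart. Nuclei counted by high-content imaging; 10-point 1 nM–200 uM series; percent change versus 0.2% DMSO.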

Assay [17] deals with SRY-box transcription factor 2 (SOX2) Protein Expression, Deisenroth Lab, SOX2 (gene 6657). Description: CCTE_Deisenroth_DEVTOX-GLR_Pluri_SOX2: CCTE's DevTox GLR-Pluri Assay Evaluation of SRY-box transcription factor 2 (SOX2) Protein Expression, Deisenroth Lab (AID 2284428; active means hit-call score of the fitted dose curve at least 0.9, where 1 is the maximum; inactive means score below 0.9). Summed up: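 RUES2-GLR human pluripotent cells, two exposures 24 h apart over 48 h differentiation; 10-point series 1 nM - 200 uM. High-content imaging gives SOX2+ cells divided by cell count, reported as percent change versus 0.2% DMSO.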

For assay [18], the system named is Brachyury (BRA) Protein Expression, Deisenroth Lab, TBXT (gene 6862). Description: CCTE_Deisenroth_DEVTOX-GLR_Pluri_BRA: CCTE's DevTox GLR-Pluri Assay Evaluation of Brachyury (BRA) Protein Expression, Deisenroth Lab (AID 2284429). The method, boiled down:
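Mesoderm readout after 48 h differentiation of human RUES2-GLR cells, dosed twice (24-h intervals) at 1 nM - 200 uM. BRA+ frequency from fluorescence imaging of fixed, nuclear-stained cells, DMSO-corrected.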

The nature of assay [19]: CCTE_Deisenroth_DEVTOX-GLR_Pluri_CellCount: Viability Assessment in CCTE's DevTox GLR-Pluri Assay Evaluation of Total Cell Counts, Deisenroth Lab (AID 2284430; active means hit-call score of the fitted dose curve at least 0.9, where 1 is the maximum; inactive means score below 0.9). Summed up: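 Cytotoxicity readout: fluorescent nuclei counts by high-content imaging, expressed as percent change relative to 0.2% DMSO. Human RUES2-GLR pluripotent line differentiated 48 h, dosed twice at 24-h intervals across 1 nM - 200 uM (10 points).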

The nature of assay [20]: TOX21_PR_BLA_Followup_Agonist_viability: Viability Assessment in the Tox21 HEK293 Progesterone Receptor (PR) Agonism Beta-lactamase Follow-Up Assay (AID 2283935).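 Further: signal loss means lower viability so actives are cytotoxic.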 The method, boiled down: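 Luminescent ATP quantitation (CellTiter-Glo, 30 min, room temperature) in the same wells as the beta-lactamase read, on PR-UAS-bla HEK293T cells exposed to compound for 16 hr at 37C in 2% charcoal-stripped serum.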

Inconclusive results are not listed. Calls of active or inactive are those of the source. How the source made its calls, unless noted: active means hit-call score of the fitted dose curve at least 0.9, where 1 is the maximum; inconclusive means response in the unintended direction; inactive means score below 0.9.

Chain of PGR (gene 5241) (P06401 whole entry, looked up, the tested form may be a part): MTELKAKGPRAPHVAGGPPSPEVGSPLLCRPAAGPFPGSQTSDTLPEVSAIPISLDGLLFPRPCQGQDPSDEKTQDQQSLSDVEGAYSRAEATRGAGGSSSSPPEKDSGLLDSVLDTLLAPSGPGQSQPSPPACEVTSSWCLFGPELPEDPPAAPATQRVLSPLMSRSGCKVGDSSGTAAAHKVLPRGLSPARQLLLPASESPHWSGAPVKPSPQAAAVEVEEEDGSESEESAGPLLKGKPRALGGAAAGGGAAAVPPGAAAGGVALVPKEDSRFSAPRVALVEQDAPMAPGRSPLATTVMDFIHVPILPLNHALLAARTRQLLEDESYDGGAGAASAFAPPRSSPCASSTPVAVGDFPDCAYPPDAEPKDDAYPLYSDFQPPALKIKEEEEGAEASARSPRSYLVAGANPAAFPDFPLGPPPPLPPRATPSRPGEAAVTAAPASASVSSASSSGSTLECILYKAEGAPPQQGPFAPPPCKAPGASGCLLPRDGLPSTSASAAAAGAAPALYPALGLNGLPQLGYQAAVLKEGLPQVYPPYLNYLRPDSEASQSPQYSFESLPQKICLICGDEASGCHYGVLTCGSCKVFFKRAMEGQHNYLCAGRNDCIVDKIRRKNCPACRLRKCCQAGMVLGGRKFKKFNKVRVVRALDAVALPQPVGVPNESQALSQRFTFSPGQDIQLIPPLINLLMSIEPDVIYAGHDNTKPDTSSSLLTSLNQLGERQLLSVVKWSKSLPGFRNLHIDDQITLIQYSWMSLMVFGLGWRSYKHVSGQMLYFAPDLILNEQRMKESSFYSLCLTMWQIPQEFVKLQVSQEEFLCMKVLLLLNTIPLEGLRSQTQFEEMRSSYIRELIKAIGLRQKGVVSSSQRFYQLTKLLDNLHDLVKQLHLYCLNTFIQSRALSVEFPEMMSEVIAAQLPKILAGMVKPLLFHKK

On to `COC(=O)c1ccccc1C(=O)c1ccc(OCCN2CCCCC2)cc1`, for which the call in [1], in [2], in [3], in assay [4] and in assay [5] was inactive.

On to `CC(=O)Oc1cc2c(s1)CCN(C(C(=O)C1CC1)c1ccccc1F)C2` (configuration not stated), for which the call in assay [1], in [2] and in assay [4] was inactive.

`COc1ccc(C(=O)CCC(=O)O)c2ccccc12`: the outcome in [1], in [2] and in [4] was inactive.

Consider `C[C@@H]1C[C@H]2[C@@H]3C[C@H](F)C4=CC(=O)C(Cl)=C[C@]4(C)[C@@]3(F)[C@@H](O)C[C@]2(C)[C@@]1(O)C(=O)CO`, for which the result (in [1]; in [2]; in assay [3]; in assay [4]; in the assay with PGR (gene 5241); in assay [6]) was inactive. Further, the compound was called inactive in assay [7].

Take `CCN(CCCCOC(=O)c1ccc(OC)c(OC)c1)C(C)Cc1ccc(OC)cc1` (configuration not stated): the outcome in assay [1], in [2], in assay [8] and in assay [5] was inactive.

By AC50 is commonly meant the midpoint of the concentration-response curve, whichever way the signal moves. As to `CCCCCN=C(N)N/N=C/c1c[nH]c2ccc(OC)cc12`, the compound was classed as inactive in assay [1], in [2], in assay [8], in [5], in assay [9] and in assay [12]. In addition, the AC50 is 5.09 µM (active) in assay [10]; 5.47 µM (active) in assay [11]; 100 µM (active) in assay [13]; 5.27 µM (active) in [14]; 143 µM (active) in assay [15]; 5.15 µM (active) in assay [16]. Moreover, the AC50 was 7.76 µM (active) in assay [17], 5.27 µM (active) in assay [18] and 7.83 µM (active) in assay [19].

For the compound `O=C(O)COc1nn(Cc2ccccc2)c2ccccc12`, the compound was classed as inactive in assay [1], in assay [2], in assay [8], in assay [4] and in assay [5].

Consider `CC1(C)[C@H]2CC[C@](C)(C2)[C@H]1O`, for which the outcome in assay [1], in [2], in assay [8] and in assay [5] was inactive.

Consider `CCOC(=O)COc1ccc2c(C)c(CCN(CC)CC)c(=O)oc2c1Cl`, for which the call in assay [1], in assay [2], in assay [3], in assay [4] and in assay [5] was inactive.

Consider `CCCCCCCCCCCC(=O)N(CC)CC`, for which the compound was called inactive in [1], in assay [2], in assay [3] and in assay [4].

Regarding `CCOCCOCCOC(C)=O`, the outcome in [1], in assay [2], in assay [3], in [4] and in assay [5] was inactive.

With `O=S(=O)(Oc1ccc(Cl)cc1)c1ccccc1`, the compound was called inactive in assay [1], in assay [2], in assay [3], in assay [4], in [20] and in assay [6]. Also, the compound was called inactive in assay [7]. Also, in the assay with PGR (gene 5241), the AC50 was 59.9 µM (active).

For `CCOC(=O)C1=C[C@@H](OC(CC)CC)[C@H](NC(C)=O)[C@@H](N)C1`, the compound was classed as inactive in assay [1], in assay [2], in [3] and in [5].

With `O=C(O)c1cccc(/C=C2/C[C@@H]3[C@@H](/C=C/[C@@H](O)C4CCCCC4)[C@H](O)C[C@@H]3O2)c1`, the result in [1], in [2], in assay [3], in [4] and in assay [5] was inactive.
